Counter-ions that a name gives are not always drawn.
System: Saccharomyces cerevisiae BY4741 SeMeCo community
Experiment: z-score of subpopulation abundance vs DMSO median, subpopulation auxotrophic for LU; higher = larger share of this subpopulation than in DMSO controls
Details: 10 µM; 24 h; SM minimal medium; subpopulation (auxotrophy): LU
Description: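 Fluorescent four-plasmid SeMeCo (self-establishing metabolically cooperating S. cerevisiae BY4741 community; plasmids pH-mRuby2, pL-mWasabi, pU-eCFP, pM-TagRFP657) was grown 24 h in minimal SM medium with each Selleck FDA-approved drug at 10 µM in 384-well plates. Cells were fixed and imaged by high-content confocal microscopy. For each auxotrophic subpopulation (and the prototroph), a z-score gives the deviation from the DMSO vehicle-control population median.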

Row | Structure (SMILES) | z-score of subpopulation abundance
1 | O=C1NCC2(CCN(CCc3ccccc3)CC2)O1 [Fenspiride HCl] | -0.49
2 | COC(=O)Nc1nc2cc(C(=O)c3ccc(F)cc3)ccc2[nH]1 [Flubendazole] | -0.32
3 | CC(=O)[C@H]1CC[C@H]2[C@@H]3CCC4=CC(=O)CC[C@]4(C)[C@H]3CC[C@]12C [Progesterone] | -1.24
4 | O=C1OCCN1/N=C/c1ccc([N+](=O)[O-])o1 [Furazolidone] | -5.41
5 | CN[C@H]1CC[C@@H](c2ccc(Cl)c(Cl)c2)c2ccccc21 [Sertraline HCl] | -0.7
6 | O=C(O)CCC(=O)Nc1ccc(S(=O)(=O)Nc2nccs2)cc1 [Succinylsulfathiazole] | -0.4
7 | O=c1[nH]c(=O)n([C@H]2C[C@H](O)[C@@H](CO)O2)cc1/C=C/Br [Brivudine] | -0.22
8 | NNc1nncc2ccccc12 [Hydralazine HCl] | -0.18
9 | C[C@H]1NCc2cc(-c3ccc4c(=O)c(C(=O)O)cn(C5CC5)c4c3OC(F)F)ccc21 [Garenoxacin] | -0.05
10 | CCC(=O)c1c(O)cc(O)cc1O [Flopropione] | -0.57
11 | CN1CCOC(c2ccccc2)c2ccccc2C1 (stereo not given) [Nefopam HCl] | 0.08
12 | COc1cc2c(cc1OC)C(=O)C(CC1CCN(Cc3ccccc3)CC1)C2 (stereo not given) [Donepezil] | 0.06
13 | CCCCCCCCCC(=O)N[C@@H](Cc1c[nH]c2ccccc12)C(=O)N[C@H](CC(N)=O)C(=O)N[C@@H](CC(=O)O)C(=O)N[C@@H]1C(=O)NCC(=O)N[C@@H](CCCN)C(=O)N[C@@H](CC(=O)O)C(=O)N[C@H](C)C(=O)N[C@@H](CC(=O)O)C(=O)NCC(=O)N[C@H](CO)C(=O)N[C@@H]([C@H](C)CC(=O)O)C(=O)N[C@@H](CC(=O)c2ccccc2N)C(=O)O[C@@H]1C [Daptomycin] | -0.76
14 | C=C[C@H]1CN2CC[C@H]1C[C@H]2[C@H](O)c1ccnc2ccc(OC)cc12 [Quinine HCl Dihydrate] | -0.08
15 | O=C(O)c1cc(/N=N/c2ccc(O)c(C(=O)O)c2)ccc1O [Olsalazine Sodium] | -0.37
16 | NCC[C@H](O)C(=O)N[C@@H]1C[C@H](N)[C@@H](O[C@H]2O[C@H](CN)[C@@H](O)[C@H](O)[C@H]2O)[C@H](O)[C@H]1O[C@H]1O[C@H](CO)[C@@H](O)[C@H](N)[C@H]1O [Amikacin disulfate] | 0.07
17 | CC[C@H](C)C(=O)O[C@H]1C[C@H](O)C=C2C=C[C@H](C)[C@H](CC[C@@H](O)C[C@@H](O)CC(=O)O)[C@H]21 [Pravastatin sodium] | 1.81
18 | CCCCCNC(=N)N/N=C/c1c[nH]c2ccc(OC)cc12 [Tegaserod Maleate] | 0.84
19 | CC1(C)S[C@@H]2[C@H](NC(=O)[C@H](N)c3ccccc3)C(=O)N2[C@H]1C(=O)OCOC(=O)[C@@H]1N2C(=O)C[C@H]2S(=O)(=O)C1(C)C [Sultamicillin Tosylate] | -0.03
20 | Oc1cccc(O)c1 [Resorcinol] | -1.33

Row | Structure (SMILES) | z-score of subpopulation abundance
21 | CCCCC(=O)O[C@H]1CC[C@H]2[C@@H]3CCc4cc(O)ccc4[C@H]3CC[C@]12C [Estradiol valerate] | -0.16
22 | C(=C\c1ccccc1)/CN1CCN(C(c2ccccc2)c2ccccc2)CC1 [Cinnarizine] | 1.38
23 | COC(=O)C1=C(C)NC(C)=C(C(=O)OC2CCCN(Cc3ccccc3)C2)C1c1cccc([N+](=O)[O-])c1 (stereo not given) [Benidipine HCl] | 0.07
24 | CC(C)NC(=N)NC(=N)Nc1ccc(Cl)cc1 [Proguanil] | -0.48
25 | Cc1ccc(-c2ncc(Cl)cc2-c2ccc(S(C)(=O)=O)cc2)cn1 [Etoricoxib] | -0.52
26 | O=C(O)c1cc(-c2ccc(F)cc2F)ccc1O [Diflunisal] | -1.6
27 | CCCCc1oc2ccccc2c1C(=O)c1cc(I)c(OCCN(CC)CC)c(I)c1 [Amiodarone HCl] | -1.37
28 | COc1cnc(NS(=O)(=O)c2ccc(N)cc2)nc1 [Sulfameter] | 1.19
29 | CCN(CC)CCOC(=O)c1ccc(N)cc1 [Procaine HCl] | -0.34
30 | O=S1(=O)CCN(CN2CCS(=O)(=O)NC2)CN1 [Taurolidine] | 0.35
31 | CCN1CCN(c2cc3c(cc2F)c(=O)c(C(=O)O)cn3C2CC2)CC1 [Enrofloxacin] | -0.21
32 | CO[C@H]1C[C@@H]2CC[C@@H](C)[C@@](O)(O2)C(=O)C(=O)N2CCCC[C@H]2C(=O)O[C@H]([C@H](C)C[C@@H]2CC[C@@H](OP(C)(C)=O)[C@H](OC)C2)CC(=O)[C@H](C)/C=C(\C)[C@@H](O)[C@@H](OC)C(=O)[C@H](C)C[C@H](C)/C=C/C=C/C=C/1C [Ridaforolimus (Deforolimus, MK-8669)] | 5.01
33 | C[C@]12CC[C@@H]3c4ccc(OC(=O)c5ccccc5)cc4CC[C@H]3[C@@H]1CC[C@@H]2O [Estradiol Benzoate] | -0.68
34 | CO[C@H]1C[C@@H]2CC[C@@H](C)[C@@](O)(O2)C(=O)C(=O)N2CCCC[C@H]2C(=O)O[C@H]([C@H](C)C[C@@H]2CC[C@@H](OC(=O)C(C)(CO)CO)[C@H](OC)C2)CC(=O)[C@H](C)/C=C(\C)[C@@H](O)[C@@H](OC)C(=O)[C@H](C)C[C@H](C)/C=C/C=C/C=C/1C | 4.31
35 | CCCCCCCCCCCCCCCCCCOP(=O)([O-])OC1CC[N+](C)(C)CC1 [Perifosine (KRX-0401)] | 12.1
36 | Cn1c([N+](=O)[O-])cnc1COC(N)=O [Ronidazole] | -0.22
37 | CO/N=C(\C(=O)N[C@@H]1C(=O)N2C(C(=O)O)=C(CSc3nc(=O)c(O)nn3C)CS[C@H]12)c1csc(N)n1 [Ceftriaxone Sodium Trihydrate] | 0.56
38 | COc1ccc(C2CNC(=O)C2)cc1OC1CCCC1 (stereo not given) [Rolipram] | -0.29
39 | O=C1C(N(CO)C(=O)NCO)N(CO)C(=O)N1CO (stereo not given) [Diazolidinyl urea] | 0.3
40 | COc1ccc(C(C)=O)c(O)c1 [Paeonol] | 0.12

Source: the supplement of paper PMC8975748
